Screen size: about 350,000 compounds; about 5,500 (1.6%) were called active. The sample holds actives, similar compounds and a random draw of the others, so the mix is not that of the screen.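 Rule for the calls: active = significant combined selectivity score with lowered wild-type GFP, culture density cut under 30%, mutant RFP and density less affected; inactive = any of these conditions unmet.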

The nature of the assay: reduced GFP signal of wild-type E. coli, primary screen, bacterial rRNA inhibitor project, GFP/RFP fluorescence, OD600, single point (AID 720706). As to conditions: E. coli WT GFP vs humanized-ribosome RFP mutants, 24 h; GFP signal change (wild-type ribosome): stronger effect = lower value, DMSO median 0, no signal -100; OD600 change: measured here: OD600 growth, DMSO median 0, no signal -100; RFP signal change: measured here: RFP humanized mutant strains, DMSO median 0, no signal -100, concentration not given here.
In the case of `COc1ccc(C(=O)C2CCCN(Cc3cccn3-c3ccccn3)C2)c(C)c1` (stereo not drawn), the GFP signal change (wild-type ribosome) was -15.2% (inactive), the OD600 change was found to be -23% and the RFP signal change was 0.721%.
Consider `O=C(N[C@@H](Cc1ccccc1)C(=O)OCc1ccccc1)c1nc[nH]c1C(=O)N[C@@H](Cc1ccccc1)C(=O)OCc1ccccc1`, for which the GFP signal change (wild-type ribosome) is 8.68% (inactive), the OD600 change was 15.5% and the RFP signal change was -0.702%.
In the case of `CC(NC(=O)Nc1ccc2c(c1)OCO2)c1ccncc1` (stereo not drawn), the GFP signal change (wild-type ribosome) is 13.1% (inactive), the OD600 change was 4.68% and the RFP signal change is 1.46%.
The like results for `COc1ccc(C2/C(=C(/O)c3ccccc3)C(=O)C(=O)N2C)c(OC)c1` (stereo not drawn) were, in that order, -2.38% (inactive), 2.38% and -3.31%.
The like results for `CNC[C@H]1Oc2ncccc2C(=O)N(C)C[C@@H]1C` were, in that order, 2.83% (inactive), 2.62% and -0.315%.
The corresponding values for `COc1ccc(Cl)cc1NC(=O)C(C)N1CCc2ccccc21` (stereo not drawn) are -31% (active), -24.4% and -3.11%.
Consider `C[C@@H]1CN([C@@H](C)CO)C(=O)c2cc(NC(=O)CCCN(C)C)ccc2O[C@@H](C)CCCCO[C@H]1CN(C)C(=O)Nc1cccc2ccccc12`, for which the GFP signal change (wild-type ribosome) is -3.48% (inactive), the OD600 change is -7.41% and the RFP signal change was 4.52%.
As for `CC(C)NC(=O)N1CCCCN2[C@H](CO)[C@H](c3ccc(C#C[C@H](C)O)cc3)[C@H]2C1`, the GFP signal change (wild-type ribosome) is 5.37% (inactive), the OD600 change came to 11.9% and the RFP signal change is 2.67%.
The like results for `COc1ccc(NC(=O)N(C)C[C@@H]2Oc3ncc(-c4ccc(C#N)cc4)cc3C(=O)N([C@@H](C)CO)C[C@H]2C)cc1` were, in that order, -1.74% (inactive), -0.24% and -0.855%.
The corresponding values for `O=C(CSc1nnc(-c2ccco2)n1Cc1ccccc1)NC(=O)NCc1ccco1` are -20.4% (active), -7.72% and 1.04%.
With `COc1ccc(-c2csc(Nc3cccc(C)n3)n2)cc1OC`, the GFP signal change (wild-type ribosome) was -3.87% (inactive), the OD600 change came out at -21.5% and the RFP signal change was 23%.
As for `CC(C)NC(=O)Nc1ccc2c(c1)C(=O)N([C@@H](C)CO)C[C@H](C)[C@@H](CN(C)Cc1ccc(C(=O)O)cc1)OCCCC[C@H](C)O2`, the GFP signal change (wild-type ribosome) is -0.801% (inactive), the OD600 change is 3.15% and the RFP signal change was -0.195%.
For the molecule `CCC(=O)Nc1ccc2c(c1)C(=O)N(C)[C@@H]1CC[C@H](CC(=O)NCCc3ccncc3)O[C@@H]1CO2`, the GFP signal change (wild-type ribosome) was 2.16% (inactive), the OD600 change amounted to 15.1% and the RFP signal change was -1.34%.
The corresponding values for `N#C[C@H]1[C@H](c2ccccc2-c2ccc(F)cc2)[C@H](CO)N1C(=O)Cc1ccncc1` are -3.78% (inactive), 7.17% and -0.986%.
The corresponding values for `O=c1oc(-c2ccccc2NS(=O)(=O)c2ccc(Cl)cc2)nc2ccccc12` are -33.6% (active), -24.4% and 0.207%.
As to `O=C(Nc1cccc(Cl)c1)N1C[C@@H]2[C@H](c3ccccc31)[C@H](CO)N2C(=O)C1CC1`, the GFP signal change (wild-type ribosome) was -55.8% (inactive), the OD600 change is -75.7% and the RFP signal change stood at -10.1%.
`CNC[C@H]1OCCCC[C@H](C)Oc2ccc(NC(=O)Nc3ccc(C(F)(F)F)cc3)cc2C(=O)N([C@H](C)CO)C[C@@H]1C`: the GFP signal change (wild-type ribosome) was -45.6% (inactive), the OD600 change stood at -74.3% and the RFP signal change was -0.5%.
The corresponding values for `FC(F)Oc1ccc(NC(=S)NCc2ccco2)cc1Cl` are -29.1% (active), -8.22% and 5.68%.
As for `NS(=O)(=O)c1cccc(NC(=O)CSc2nc3ccccc3n2-c2ccccc2)c1`, the GFP signal change (wild-type ribosome) was -43.3% (active), the OD600 change was -4.95% and the RFP signal change is 0.431%.
The corresponding values for `COc1ccc2c3c([nH]c2c1)[C@@H](CO)N(C(=O)C1CC1)CC31CCN(C(=O)c2ccncc2)CC1` are 4.87% (inactive), 6.99% and -3.09%.
The like results for `Cc1ccc(S(=O)(=O)N[C@H]2CC[C@@H](CC(=O)NCCCN(C)C)O[C@H]2CO)cc1` were, in that order, 4.5% (inactive), 5.89% and -1.14%.
In the case of `COc1ccc(CN2[C@H](CO)[C@@H]3c4ccccc4N(C(=O)C4CC4)C[C@@H]32)cc1`, the GFP signal change (wild-type ribosome) is -9.79% (inactive), the OD600 change was -9.13% and the RFP signal change was -1.21%.
The like results for `C=CCn1c(-c2ccccc2OCC)n[nH]c1=S` were, in that order, 3.63% (inactive), 4.05% and 2.66%.
In the case of `O=S(=O)(Cc1ccccc1)N1CCCCN2[C@@H](CO)[C@H](c3ccc(-c4ccccc4)cc3)[C@@H]2C1`, the GFP signal change (wild-type ribosome) is -9.68% (inactive), the OD600 change is -41.9% and the RFP signal change is 18.6%.
As for `CCCNC(=O)N1C[C@H](C)[C@@H](OC)CN(C)C(=O)c2ccc(NS(=O)(=O)CC(F)(F)F)cc2OC[C@@H]1C`, the GFP signal change (wild-type ribosome) was -0.684% (inactive), the OD600 change came to 1.48% and the RFP signal change worked out at -1.07%.
The corresponding values for `COc1ccc(NC(=O)N(C)C[C@@H]2OCCCC[C@@H](C)Oc3ccc(NS(C)(=O)=O)cc3C(=O)N([C@@H](C)CO)C[C@H]2C)cc1` are -0.988% (inactive), -5.29% and 0.0065%.
For the molecule `CCn1c(CNC(=O)c2cc(OC)c(OC)c(OC)c2)cc2cc(C)ccc21`, the GFP signal change (wild-type ribosome) was 15.4% (inactive), the OD600 change was 1.59% and the RFP signal change is -1.24%.
Take `CCCC(=O)Nc1ccc2c(c1)C(=O)N(C)[C@@H]1CC[C@H](CC(=O)NCCOC)O[C@H]1CO2`: the GFP signal change (wild-type ribosome) is 3.48% (inactive), the OD600 change stood at 0.14% and the RFP signal change is 0.31%.
The corresponding values for `COc1ccc2c3c(n(C)c2c1)[C@@H](CO)N(C(=O)c1cnccn1)CC31CCN(C(C)=O)CC1` are 4.42% (inactive), 18.1% and -2.67%.
The corresponding values for `OC[C@@H]1CN(Cc2ccc(-c3ccccc3)cc2)C[C@H](n2cnc3c(NC4CCCC4)ncnc32)O1` are -21.9% (active), -14.8% and -2.32%.
`Cc1cc(C(=O)O)ccc1[N+](=O)[O-]`: the GFP signal change (wild-type ribosome) was -5.96% (inactive), the OD600 change came out at -5.09% and the RFP signal change was -0.268%.
